# Assays:
# [1] = target: Tyrosine-protein kinase Fer (Homo sapiens) (UniProt P16591); details: at 10 µM
# [2] = target: Tyrosine-protein kinase Fes/Fps (Homo sapiens) (UniProt P07332); details: at 1 µM
# [3] = target: Tyrosine-protein kinase Fes/Fps (Homo sapiens) (UniProt P07332); details: at 10 µM
# [4] = target: Tyrosine-protein kinase Fgr (Homo sapiens) (UniProt P09769); details: at 1 µM
# [5] = target: Tyrosine-protein kinase Fgr (Homo sapiens) (UniProt P09769); details: at 10 µM
# [6] = target: Vascular endothelial growth factor receptor 1 (Homo sapiens) (UniProt P17948); details: at 1 µM
# [7] = target: Vascular endothelial growth factor receptor 1 (Homo sapiens) (UniProt P17948); details: at 10 µM
# [8] = target: Receptor-type tyrosine-protein kinase FLT3 (Homo sapiens) (UniProt P36888); details: at 1 µM
# [9] = target: Receptor-type tyrosine-protein kinase FLT3 (Homo sapiens) (UniProt P36888); details: at 10 µM
# [10] = target: Vascular endothelial growth factor receptor 3 (Homo sapiens) (UniProt P35916); details: at 1 µM
# Vascular endothelial growth factor receptor 3 (Homo sapiens), sequence (P35916 whole entry): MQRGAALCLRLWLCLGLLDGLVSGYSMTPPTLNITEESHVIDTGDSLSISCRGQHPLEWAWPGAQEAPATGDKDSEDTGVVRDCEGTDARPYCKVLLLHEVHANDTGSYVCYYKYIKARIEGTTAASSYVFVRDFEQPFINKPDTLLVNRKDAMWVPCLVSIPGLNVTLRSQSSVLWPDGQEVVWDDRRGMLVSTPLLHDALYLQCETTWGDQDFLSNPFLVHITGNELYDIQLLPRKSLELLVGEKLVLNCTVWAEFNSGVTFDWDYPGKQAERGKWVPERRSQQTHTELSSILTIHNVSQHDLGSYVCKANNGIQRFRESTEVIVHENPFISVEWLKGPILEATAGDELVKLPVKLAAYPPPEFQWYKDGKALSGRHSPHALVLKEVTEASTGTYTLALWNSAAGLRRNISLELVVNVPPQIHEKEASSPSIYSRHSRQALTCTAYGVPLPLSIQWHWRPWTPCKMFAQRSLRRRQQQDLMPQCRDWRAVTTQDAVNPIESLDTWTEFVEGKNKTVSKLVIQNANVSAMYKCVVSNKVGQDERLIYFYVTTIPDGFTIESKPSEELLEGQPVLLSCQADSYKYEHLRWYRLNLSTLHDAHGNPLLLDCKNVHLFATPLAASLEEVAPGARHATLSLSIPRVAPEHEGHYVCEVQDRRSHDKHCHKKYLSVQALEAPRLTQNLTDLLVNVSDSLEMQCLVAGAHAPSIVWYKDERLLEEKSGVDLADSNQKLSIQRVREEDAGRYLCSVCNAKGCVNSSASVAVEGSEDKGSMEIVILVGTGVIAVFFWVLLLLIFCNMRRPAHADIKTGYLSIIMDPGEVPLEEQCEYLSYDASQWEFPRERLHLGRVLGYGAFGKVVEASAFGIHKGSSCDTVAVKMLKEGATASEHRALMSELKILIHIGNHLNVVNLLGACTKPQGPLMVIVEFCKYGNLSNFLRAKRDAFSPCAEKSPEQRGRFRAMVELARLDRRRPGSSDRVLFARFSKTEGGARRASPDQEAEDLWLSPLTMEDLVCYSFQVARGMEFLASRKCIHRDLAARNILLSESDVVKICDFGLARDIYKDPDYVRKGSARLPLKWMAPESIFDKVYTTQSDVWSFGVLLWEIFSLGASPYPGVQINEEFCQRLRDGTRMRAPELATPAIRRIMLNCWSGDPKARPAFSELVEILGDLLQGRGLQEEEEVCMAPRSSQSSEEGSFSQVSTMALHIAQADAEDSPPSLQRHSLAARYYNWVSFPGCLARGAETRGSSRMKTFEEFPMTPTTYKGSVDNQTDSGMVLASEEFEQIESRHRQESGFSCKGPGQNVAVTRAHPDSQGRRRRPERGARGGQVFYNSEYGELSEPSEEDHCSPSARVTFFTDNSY
# [11] = target: Vascular endothelial growth factor receptor 3 (Homo sapiens) (UniProt P35916); details: at 10 µM
# [12] = target: Macrophage colony-stimulating factor 1 receptor (Homo sapiens) (UniProt P07333); details: at 1 µM
# Macrophage colony-stimulating factor 1 receptor (Homo sapiens), sequence (P07333 whole entry): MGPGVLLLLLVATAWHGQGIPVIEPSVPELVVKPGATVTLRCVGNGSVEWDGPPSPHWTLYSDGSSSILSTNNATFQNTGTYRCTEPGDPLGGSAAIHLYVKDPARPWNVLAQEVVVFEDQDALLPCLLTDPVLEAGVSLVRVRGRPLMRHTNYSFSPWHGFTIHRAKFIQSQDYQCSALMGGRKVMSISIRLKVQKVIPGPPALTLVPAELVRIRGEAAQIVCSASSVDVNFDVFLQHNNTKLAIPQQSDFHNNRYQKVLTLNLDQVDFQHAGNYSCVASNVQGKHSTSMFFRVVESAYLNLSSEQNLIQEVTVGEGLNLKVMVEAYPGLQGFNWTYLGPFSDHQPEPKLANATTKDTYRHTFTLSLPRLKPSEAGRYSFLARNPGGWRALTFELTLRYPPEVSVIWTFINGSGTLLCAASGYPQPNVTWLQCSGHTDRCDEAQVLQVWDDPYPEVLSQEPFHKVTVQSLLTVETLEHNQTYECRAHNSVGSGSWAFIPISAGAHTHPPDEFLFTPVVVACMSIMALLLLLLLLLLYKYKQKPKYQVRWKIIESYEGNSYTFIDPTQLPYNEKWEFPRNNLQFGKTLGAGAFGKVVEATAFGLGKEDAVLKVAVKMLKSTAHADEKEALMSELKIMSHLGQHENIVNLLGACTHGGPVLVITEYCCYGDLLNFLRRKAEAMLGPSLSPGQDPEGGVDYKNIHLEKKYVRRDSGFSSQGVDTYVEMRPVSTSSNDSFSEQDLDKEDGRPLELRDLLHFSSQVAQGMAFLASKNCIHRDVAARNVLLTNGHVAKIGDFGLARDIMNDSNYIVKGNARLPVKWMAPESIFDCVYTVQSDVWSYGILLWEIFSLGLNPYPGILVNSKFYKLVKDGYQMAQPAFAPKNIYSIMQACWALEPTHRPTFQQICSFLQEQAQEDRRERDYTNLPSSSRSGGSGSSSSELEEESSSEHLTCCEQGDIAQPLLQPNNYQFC
# [13] = target: Macrophage colony-stimulating factor 1 receptor (Homo sapiens) (UniProt P07333); details: at 10 µM
# [14] = target: Tyrosine-protein kinase Fyn (Homo sapiens) (UniProt P06241); details: at 1 µM
# Tyrosine-protein kinase Fyn (Homo sapiens), sequence (P06241 2-537 limits assumed): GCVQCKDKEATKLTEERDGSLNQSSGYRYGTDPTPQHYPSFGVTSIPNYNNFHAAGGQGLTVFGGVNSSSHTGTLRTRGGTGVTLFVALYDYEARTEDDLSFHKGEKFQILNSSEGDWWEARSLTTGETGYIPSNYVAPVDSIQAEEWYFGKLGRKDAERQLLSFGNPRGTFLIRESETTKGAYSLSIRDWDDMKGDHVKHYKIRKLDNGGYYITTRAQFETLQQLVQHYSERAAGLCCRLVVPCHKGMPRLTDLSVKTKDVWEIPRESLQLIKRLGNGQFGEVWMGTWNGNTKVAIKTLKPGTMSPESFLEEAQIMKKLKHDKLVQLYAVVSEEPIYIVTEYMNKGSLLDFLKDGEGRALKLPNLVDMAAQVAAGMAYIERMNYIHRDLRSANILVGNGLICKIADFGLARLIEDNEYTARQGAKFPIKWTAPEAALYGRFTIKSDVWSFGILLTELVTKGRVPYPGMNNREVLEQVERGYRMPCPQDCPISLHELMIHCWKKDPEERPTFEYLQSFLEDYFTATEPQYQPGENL
# [15] = target: Tyrosine-protein kinase Fyn (Homo sapiens) (UniProt P06241); details: at 10 µM
# [16] = target: T1, Mitogen-activated protein kinase kinase kinase kinase 2 (Homo sapiens) (UniProt Q12851); details: at 1 µM
# T1 sequence (whole entry): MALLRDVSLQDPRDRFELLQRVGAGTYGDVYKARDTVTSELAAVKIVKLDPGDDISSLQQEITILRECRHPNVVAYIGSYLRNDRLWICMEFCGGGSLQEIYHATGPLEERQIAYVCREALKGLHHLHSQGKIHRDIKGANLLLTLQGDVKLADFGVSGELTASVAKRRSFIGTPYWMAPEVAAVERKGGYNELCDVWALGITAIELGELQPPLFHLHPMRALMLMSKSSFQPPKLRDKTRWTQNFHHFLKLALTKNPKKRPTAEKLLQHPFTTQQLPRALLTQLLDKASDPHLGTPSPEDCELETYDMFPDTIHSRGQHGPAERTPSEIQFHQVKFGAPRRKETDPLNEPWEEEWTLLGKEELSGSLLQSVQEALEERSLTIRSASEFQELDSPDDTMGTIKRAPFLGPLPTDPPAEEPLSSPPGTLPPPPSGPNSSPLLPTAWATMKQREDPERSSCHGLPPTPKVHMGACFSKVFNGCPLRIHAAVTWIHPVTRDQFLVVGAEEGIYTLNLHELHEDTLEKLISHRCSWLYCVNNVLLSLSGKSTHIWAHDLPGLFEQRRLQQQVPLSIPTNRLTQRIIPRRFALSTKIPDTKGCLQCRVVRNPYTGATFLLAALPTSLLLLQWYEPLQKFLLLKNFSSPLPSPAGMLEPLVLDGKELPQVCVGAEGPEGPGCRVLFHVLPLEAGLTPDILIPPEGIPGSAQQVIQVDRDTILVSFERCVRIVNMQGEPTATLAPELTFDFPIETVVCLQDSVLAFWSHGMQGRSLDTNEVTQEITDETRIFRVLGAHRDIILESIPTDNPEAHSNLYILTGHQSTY
# [17] = target: T1, Mitogen-activated protein kinase kinase kinase kinase 2 (Homo sapiens); details: at 10 µM
# [18] = target: G protein-coupled receptor kinase 5 (Homo sapiens) (UniProt P34947); details: at 10 µM
# [19] = target: G protein-coupled receptor kinase 6 (Homo sapiens) (UniProt P43250); details: at 10 µM
# G protein-coupled receptor kinase 6 (Homo sapiens), sequence (P43250 whole entry, looked up): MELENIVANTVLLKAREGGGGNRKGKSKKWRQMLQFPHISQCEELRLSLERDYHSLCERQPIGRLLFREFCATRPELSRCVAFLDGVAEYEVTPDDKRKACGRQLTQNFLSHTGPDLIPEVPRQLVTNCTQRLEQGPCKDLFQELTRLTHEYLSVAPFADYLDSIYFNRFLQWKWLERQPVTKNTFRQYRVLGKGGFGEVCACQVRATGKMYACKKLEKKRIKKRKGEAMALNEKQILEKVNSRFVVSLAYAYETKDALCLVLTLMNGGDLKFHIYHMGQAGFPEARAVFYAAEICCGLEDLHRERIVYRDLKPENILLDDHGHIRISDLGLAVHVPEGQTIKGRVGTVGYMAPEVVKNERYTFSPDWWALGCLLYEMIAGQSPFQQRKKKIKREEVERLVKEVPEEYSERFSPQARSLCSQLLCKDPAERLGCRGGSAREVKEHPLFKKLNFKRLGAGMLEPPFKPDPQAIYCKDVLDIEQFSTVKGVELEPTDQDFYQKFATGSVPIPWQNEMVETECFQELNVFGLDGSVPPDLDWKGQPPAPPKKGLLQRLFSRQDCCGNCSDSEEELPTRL
# [20] = target: T2, Rhodopsin kinase GRK7 (Homo sapiens) (UniProt Q8WTQ7); details: at 1 µM
# T2 sequence (whole entry): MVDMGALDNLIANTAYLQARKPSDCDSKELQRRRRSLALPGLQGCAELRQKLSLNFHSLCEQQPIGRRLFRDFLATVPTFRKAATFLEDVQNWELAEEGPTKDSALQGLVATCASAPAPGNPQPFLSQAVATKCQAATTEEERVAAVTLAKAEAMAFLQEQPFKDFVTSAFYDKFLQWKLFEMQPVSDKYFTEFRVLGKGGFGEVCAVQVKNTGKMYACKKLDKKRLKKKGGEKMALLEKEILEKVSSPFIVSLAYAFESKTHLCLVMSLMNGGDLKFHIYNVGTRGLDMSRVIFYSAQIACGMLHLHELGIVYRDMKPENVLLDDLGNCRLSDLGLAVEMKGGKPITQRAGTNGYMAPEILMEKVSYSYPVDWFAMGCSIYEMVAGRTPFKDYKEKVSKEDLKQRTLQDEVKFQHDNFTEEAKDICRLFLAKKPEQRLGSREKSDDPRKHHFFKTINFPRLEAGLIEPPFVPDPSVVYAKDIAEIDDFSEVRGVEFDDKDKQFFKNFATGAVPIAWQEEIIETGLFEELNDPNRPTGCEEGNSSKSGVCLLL
# Tyrosine-protein kinase Fer (Homo sapiens), sequence (P16591 whole entry, looked up): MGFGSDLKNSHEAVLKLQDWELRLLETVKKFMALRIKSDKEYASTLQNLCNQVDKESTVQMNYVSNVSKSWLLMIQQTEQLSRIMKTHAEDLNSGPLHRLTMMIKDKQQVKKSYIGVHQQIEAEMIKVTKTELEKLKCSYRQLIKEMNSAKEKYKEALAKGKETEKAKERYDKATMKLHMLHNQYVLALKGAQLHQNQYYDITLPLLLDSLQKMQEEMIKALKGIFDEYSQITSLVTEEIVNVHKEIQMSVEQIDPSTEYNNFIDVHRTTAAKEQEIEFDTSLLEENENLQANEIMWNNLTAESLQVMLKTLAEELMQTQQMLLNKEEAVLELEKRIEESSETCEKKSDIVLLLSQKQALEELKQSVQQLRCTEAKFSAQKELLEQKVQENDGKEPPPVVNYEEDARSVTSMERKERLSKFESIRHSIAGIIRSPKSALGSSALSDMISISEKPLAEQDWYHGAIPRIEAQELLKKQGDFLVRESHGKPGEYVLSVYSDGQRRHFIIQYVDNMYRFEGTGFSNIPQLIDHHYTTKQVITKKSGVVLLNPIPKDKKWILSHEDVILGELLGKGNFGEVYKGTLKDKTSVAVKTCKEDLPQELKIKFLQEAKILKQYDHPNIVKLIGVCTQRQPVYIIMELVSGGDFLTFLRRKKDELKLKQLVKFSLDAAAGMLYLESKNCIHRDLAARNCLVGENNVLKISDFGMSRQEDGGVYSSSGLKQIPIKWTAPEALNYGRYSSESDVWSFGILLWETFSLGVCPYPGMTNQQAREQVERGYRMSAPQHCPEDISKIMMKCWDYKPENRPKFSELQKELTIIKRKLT
# Tyrosine-protein kinase Fes/Fps (Homo sapiens), sequence (P07332 whole entry): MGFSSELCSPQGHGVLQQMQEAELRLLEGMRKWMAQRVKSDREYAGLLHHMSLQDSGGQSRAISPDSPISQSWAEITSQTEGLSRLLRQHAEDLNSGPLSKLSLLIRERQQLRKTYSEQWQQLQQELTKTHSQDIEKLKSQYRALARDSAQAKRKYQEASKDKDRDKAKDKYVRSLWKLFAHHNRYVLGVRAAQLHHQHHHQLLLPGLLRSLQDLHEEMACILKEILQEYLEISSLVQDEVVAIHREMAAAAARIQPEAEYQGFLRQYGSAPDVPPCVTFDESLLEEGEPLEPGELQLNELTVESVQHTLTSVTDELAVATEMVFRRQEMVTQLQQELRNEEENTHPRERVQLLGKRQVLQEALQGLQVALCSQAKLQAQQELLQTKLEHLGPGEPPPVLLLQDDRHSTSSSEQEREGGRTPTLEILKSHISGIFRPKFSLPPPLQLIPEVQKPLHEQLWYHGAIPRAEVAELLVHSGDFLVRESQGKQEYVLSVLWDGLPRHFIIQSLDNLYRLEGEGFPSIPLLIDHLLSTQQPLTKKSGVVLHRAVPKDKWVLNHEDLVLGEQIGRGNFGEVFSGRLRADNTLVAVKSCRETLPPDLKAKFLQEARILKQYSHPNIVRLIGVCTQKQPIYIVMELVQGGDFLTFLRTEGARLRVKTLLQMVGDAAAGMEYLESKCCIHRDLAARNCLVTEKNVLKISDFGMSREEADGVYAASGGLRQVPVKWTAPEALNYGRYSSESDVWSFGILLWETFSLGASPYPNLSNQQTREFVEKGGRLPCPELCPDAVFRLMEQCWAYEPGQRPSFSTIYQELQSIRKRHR
SMILES,residual activity [1] [%],residual activity [2] [%],residual activity [3] [%],residual activity [4] [%],residual activity [5] [%],residual activity [6] [%],residual activity [7] [%],residual activity [8] [%],residual activity [9] [%],residual activity [10] [%],residual activity [11] [%],residual activity [12] [%],residual activity [13] [%],residual activity [14] [%],residual activity [15] [%],residual activity [16] [%],residual activity [17] [%],residual activity [18] [%],residual activity [19] [%],residual activity [20] [%]
O=c1c2ccccc2[nH]c(=S)n1CCN1CCC(=C(c2ccc(F)cc2)c2ccc(F)cc2)CC1,89,117,93,110,91,97,98,81,57,89,92,69,84,89,46,93,82,89,90,93
Nc1cccc(-c2cc3c(Oc4cccc(O)c4)ncnc3[nH]2)c1,10,13,1,0,2,0,0,22,1,-1,0,3,-1,0,-2,42,8,93,93,92
Nc1nc(Nc2ccc(S(N)(=O)=O)cc2)nn1C(=S)Nc1c(F)cccc1F,1,2,1,9,1,0,-1,2,1,0,-1,5,0,6,-1,1,-1,30,–,–
Ic1cccc(CSc2nnc(-c3ccncc3)o2)c1,100,88,92,80,81,26,19,30,19,22,15,71,53,71,84,49,35,89,83,88
O=Nc1c(-c2c(O)[nH]c3ccccc23)[nH]c2ccccc12,53,72,30,8,1,1,0,1,0,-1,1,15,8,5,0,13,1,58,80,73
Oc1ccc(Nc2nc(-c3ccc(Cl)cc3)cs2)cc1,100,106,95,96,93,99,77,70,56,45,21,72,43,87,68,97,60,100,102,103
CCN(CC)CCCCN1c2ccccc2Oc2ccc(Cl)cc21,102,129,88,111,95,115,112,98,74,96,102,124,127,102,108,109,91,97,98,111
O=C1c2ccccc2-[n+]2ccc3c([nH]c4ccccc43)c21,90,89,88,92,85,79,67,87,52,76,25,68,58,77,76,75,73,91,90,91
O=C1NC(=O)/C(=C/c2ccc3c(c2)OC(F)(F)O3)S1,86,128,90,105,101,92,85,89,83,98,83,56,72,93,79,106,87,101,87,107
O=C(Nc1cccc(Nc2nccc(Nc3cccc(C(F)(F)F)c3)n2)c1)C1CC1,59,84,68,59,67,59,6,45,3,55,6,14,2,47,7,97,32,102,94,104
CNc1cc2c(Nc3cccc(Br)c3)ncnc2cn1,90,116,92,73,60,87,58,119,107,87,38,88,59,57,16,81,34,100,90,93
O=C1NC(=O)c2cc(Nc3ccc(F)cc3)c(Nc3ccc(F)cc3)cc21,86,112,69,89,44,77,66,107,73,84,65,75,54,68,50,81,71,90,81,93
COc1cc2ncnc(N3CCN(C(=O)Nc4ccc(Oc5ccccc5)cc4)CC3)c2cc1OC,88,98,86,96,97,56,21,37,18,31,7,7,2,84,82,80,69,93,82,80
Oc1c2ccccc2c2c3c(cccc13)N=N2,51,34,6,75,38,26,2,6,1,2,0,36,9,60,47,16,2,63,81,71

# Source: ChEMBL document CHEMBL2218924, “A broad activity screen in support of a chemogenomic map for kinase signalling research and drug discovery” (Biochem J, 2013)
